Bioassay records: PubChem, Sanford-Burnham Center for Chemical Genomics
CYP2C19 act: increases human CYP2C19 enzyme activity | recombinant CYP2C19, luciferin-H EGE luminescence; hits give high values; 0 = fully inhibited enzyme, 1 = untreated enzyme | 96,000 tested, under 10 active | AID 1025 | P33261 | activation factor at 5 µM;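 active means activation factor of at least 2 at 5 µM in the primary screen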;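 further: 0 = wells with 2.5 mM tranylcypromine and 1 = vehicle-only wells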
Target sequence (P33261 whole entry, looked up): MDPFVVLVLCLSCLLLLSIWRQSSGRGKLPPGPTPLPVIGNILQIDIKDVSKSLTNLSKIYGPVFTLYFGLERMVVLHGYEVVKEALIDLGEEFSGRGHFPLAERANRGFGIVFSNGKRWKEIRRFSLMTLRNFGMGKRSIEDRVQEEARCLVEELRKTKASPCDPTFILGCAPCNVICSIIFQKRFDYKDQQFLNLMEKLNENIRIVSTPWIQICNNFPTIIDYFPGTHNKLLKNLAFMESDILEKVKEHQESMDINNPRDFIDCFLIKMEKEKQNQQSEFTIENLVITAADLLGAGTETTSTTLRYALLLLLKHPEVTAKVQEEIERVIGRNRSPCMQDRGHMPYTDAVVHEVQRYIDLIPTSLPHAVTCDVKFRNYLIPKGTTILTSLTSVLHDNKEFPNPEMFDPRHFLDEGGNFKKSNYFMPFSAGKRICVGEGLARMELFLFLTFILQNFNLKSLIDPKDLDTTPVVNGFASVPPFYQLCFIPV
CYP2C9 activ: activators of human CYP2C9 | P11712 | 96,000 compounds, 1.4% hits | activation factor at 5 µM | recombinant CYP2C9, luciferin-H conversion, luminescence; hits give high values; factor 1 = untreated enzyme, 0 = blocked;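 active means activation factor of 2 or more for CYP2C9 at a 5 µM dose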;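 further: 0 = sulfaphenazole-blocked wells and 1 = vehicle-only wells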
CYP2C19 inhib: blocks human cytochrome P450 2C19. 96,000 compounds, 21% hits. P33261. CYP2C19 Supersomes, luciferin-H EGE luminescence, 30 min. inhibition, % at 5 µM. AID 778;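 active means CYP2C19 inhibition above a set limit at 5 µM in the primary screen, cut at about 50% in these data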;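 further: plate controls were negative control wells for no effect and 2.5 mM tranylcypromine positive control for full effect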
CYP2C9 inhib: blocks human cytochrome P450 2C9; inhibition, % at 5 µM; P11712; 96,000 compounds, 20% hits; CYP2C9 Supersomes, luciferin-H conversion, luminescence;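 active means blocking of liver enzyme CYP2C9 beyond about 50% at 5 µM, limit read from the data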
Mac1 fbg inh: inhibitors of human CD11b/CD18 binding to fibrinogen; P05107+P11215; K562 CD11b/CD18 adhesion to fibrinogen, ATPlite luminescence; Mn2+ added to activate the integrin; inhibition, % at 10 µM; 93,000 compounds, 0.54% hits; AID 1497;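 active means primary inhibition of 50% or more at 10 µM, then 40% or more on retest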
CD11b adhes enh: enhancers of human CD11b/CD18 binding to fibrinogen; activation, % at 10 µM; AID 1499; K562 CD11b/CD18 adhesion to fibrinogen, ATPlite luminescence; 93,000 compounds, 0.07% hits;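 active means 10 µM primary screen giving 50% or more activity, confirmed by 40% or more on retest at that dose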
Numbers without * were called inactive; x = no result given. A selection: hits, their analogues and other compounds. The true share with any hit is near 28%.

SMILES	CYP2C19 act	CYP2C9 activ	CYP2C19 inhib	CYP2C9 inhib	Mac1 fbg inh	CD11b adhes enh
CN(C(=O)C1CCN(S(=O)(=O)c2cccs2)CC1)C1CCCCC1	0.9	1	13.0	-4.7	3.4	-0.2
CCCS(=O)(=O)N1CCC(C(=O)N2CCC(Cc3ccccc3)CC2)CC1	0.7	0.9	25.1	7.3	x	x
CCOC(=O)C1CCN(C(=O)c2sc3nc(-c4ccccc4)cn3c2C)CC1	0.7	0.6	30.3	37.3	-24.4	4.0
O=C(NCCN1CCN(c2ccccc2)CC1)c1cccn2c(=O)c3cc(Cl)ccc3nc12	0.6	0.4	38.6	64.3*	9.5	41.3
COCC(C)n1c(C)cc(C(=O)COC(=O)c2ccc(N3CCCC3=O)cc2)c1C (centres undefined)	0.9	1	13.0	2.0	-12.9	4.3
O=C(Oc1ccccc1)c1ccc(-n2cnnn2)cc1	0.3	0.8	69.0*	22.0	-2.8	2.2
O=C(COc1ccccc1)NC(NC(=S)Nc1ccccc1O)C(Cl)(Cl)Cl (centres undefined)	0.1	0.2	92.7*	82.6*	x	x
c1ccc(-n2nc3c(ccc4cnnc43)[nH]2)cc1	0.7	0.4	32.2	60.2*	-10.9	-4.2
Cc1noc(C)c1CSc1nc2ccccc2[nH]1	0.6	0.7	37.0	26.2	-23.1	1.0
CCn1c(SCc2nc3sc(C(=O)O)c(C)c3c(=O)[nH]2)nc2ccccc21	1	0.4	1.6	55.4*	-3.1	-2.3
CCNC(=O)c1ccccc1-c1nc(-c2ccccc2Cl)no1	0.8	0.2	15.3	75.5*	-5.0	-0.4
Cc1ccnc(Nc2nc3ccccc3o2)n1	0.6	0.9	44.2	10.1	5.4	-0.6
COc1ccccc1N1CCN(c2nc3ccccc3nc2C(C#N)C(=O)OC(C)C)CC1 (centres undefined)	0.7	0.3	33.7	66.3*	-6.7	-1.3
C=CCn1c(SCC(=O)OC)nc2sc3c(c2c1=O)CCN(C)C3	0.4	0.8	59.8*	23.2	x	x
CC(C/C=N/NC(=O)COc1cc(Cl)ccc1Cl)c1ccccc1 (centres undefined)	0.3	0.9	70.0*	11.4	-3.5	1.5
COc1ccc(Nc2nc(Nc3ccc(OC)cc3)nc(SC3=NCCS3)n2)cc1	0.4	0.4	58.8*	64.1*	-13.9	0.0
COc1ccc(-c2oc3ncnc(NCCCN4CCOCC4)c3c2-c2ccc(OC)cc2)cc1	0.8	0.1	24.1	94.5*	-2.3	16.6
COc1ccccc1NC(=O)CN1CCC(C(=O)c2ccc(F)cc2)CC1	0.5	1.1	52.1*	-11.0	x	x
CCOC(=O)CNC(=O)c1ccccc1Br	1	1.1	-2.7	-11.0	-17.4	-0.2
O=C(CCCCCn1c(=O)[nH]c2ccccc2c1=O)NCCCN1CCN(c2ccccc2F)CC1	0.7	0.6	33.4	43.8	-12.4	-3.5
CC1(C)OC(=O)C(=CNc2ncccn2)C(=O)O1	0.8	1.1	18.6	-7.7	-10.3	5.9
Cc1c(Cc2ccc3c(c2)OCO3)sc(NC(=O)C(C)(C)C)c1C#N	1.1	0.9	-7.8	8.6	19.9	-0.5
CC(C)CN(CC(C)C)C(=O)CC(=O)NC(=O)c1ccc(Cl)cc1	0.7	0.8	33.7	24.8	-7.0	-3.3
CC(C)(C)c1ccc(Cn2nnc3c(=O)[nH]c(C4CCN(C(=O)Cc5cccs5)CC4)nc32)cc1	0.1	0	90.7*	98.6*	22.3	13.6
CC(=O)C1=C(C)Nc2ncnn2C1c1ccc(Cl)cc1Cl (centres undefined)	0.3	0.7	67.9*	30.0	45.0	-3.4
Cc1ccc(S(=O)(=O)n2nc(-c3cccnc3)nc2N)cc1	0.9	1	7.0	4.9	0.5	-3.5
COc1ccccc1NC(=O)C(=O)Nc1ccccn1	0.8	2.3*	18.0	-133.0	x	x
O=C(Nc1ccc(Cl)cc1)C1CCC(=O)N1Cc1ccccc1Cl (centres undefined)	0.2	0.1	79.0*	90.6*	20.5	-3.2
c1ccc2c(c1)[nH]c1c(N3CCCC3)ncnc12	1	1.1	3.2	-5.5	22.2	-4.5
COc1ccc(OC)c(C(=O)c2coc3ccc(O)cc23)c1	0.3	0.3	69.8*	73.1*	-6.4	1.9
